APP 5'UTR act: activators of APP 5'UTR luciferase reporter, primary screen, SH-SY5Y cells; SH-SY5Y APP 5'UTR luciferase reporter, luminescence; zero percent = DMSO vehicle wells; activation, % at 2 µM; 190,000 compounds, 1% hits; AID 1276, 2008;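 active = activation above a set limit, based on mean plus 3 SD of controls, cut at about 140% in these data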
NF-kB expr up: activators of NF-kB expression in neurons, primary screen, cell-based, HTS; 190,000 compounds, 1.6% hits; fold change at 12.5 µM; AID 1239, 2008; human neuronal cells, NF-kB reporter expression; stronger effect = higher value; in the data active = fold change above about 3.3
STAT1 activator: STAT1 signaling activators, primary screen, cell-based, HTS, luciferase reporter; activation (% of control), % at 5.5 µM; NIH 3T3 STAT1-luciferase reporter, IFN-gamma, luminescence; 100% = IFN-gamma alone, no compound; 200,000 compounds, 2.6% hits;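 active = activation above the screen-wide mean activation plus 3 SD, cut at about 130% in these data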;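 note: raw ratio to IFN-gamma control signal so 100% means no change and 0% no light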
Hsp70 activator: Hsp70 transcriptional activators, primary screen, cell-based, HeLa, Hsp70 promoter luciferase, luminescence, 10 µM; HeLa Hsp70 promoter luciferase reporter; scaled: vehicle 0, proteasome-inhibitor control 100%; 200,000 compounds, 0.04% hits; activation, % at 10 µM;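 active = activation above the mean across all tested compounds plus 3 SD, cutoff set per campaign, cut at about 5.5% in these data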;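 note: 100% = MG132 at 30 µM as the positive control and 0% = DMSO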
Wee1 stabilizer: Wee1 degradation inhibitors, primary screen, cell-based, HeLa, Wee1K328M-luciferase, luminescence | HeLa Luc-Wee1K328M stability; 100% = proteasome inhibitor MG132 effect | reporter increase, % at 5 µM | 220,000 compounds, 1.2% hits;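 active = activation above the mean of all tested compounds plus 3 SD, set per screening run, cut at about 8.8% in these data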;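 note: cells exposed to compound for 20 h before luminescence read; 0% = DMSO alone and 100% = MG132 at 30 µM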
Target sequence (P30291 whole entry K328M): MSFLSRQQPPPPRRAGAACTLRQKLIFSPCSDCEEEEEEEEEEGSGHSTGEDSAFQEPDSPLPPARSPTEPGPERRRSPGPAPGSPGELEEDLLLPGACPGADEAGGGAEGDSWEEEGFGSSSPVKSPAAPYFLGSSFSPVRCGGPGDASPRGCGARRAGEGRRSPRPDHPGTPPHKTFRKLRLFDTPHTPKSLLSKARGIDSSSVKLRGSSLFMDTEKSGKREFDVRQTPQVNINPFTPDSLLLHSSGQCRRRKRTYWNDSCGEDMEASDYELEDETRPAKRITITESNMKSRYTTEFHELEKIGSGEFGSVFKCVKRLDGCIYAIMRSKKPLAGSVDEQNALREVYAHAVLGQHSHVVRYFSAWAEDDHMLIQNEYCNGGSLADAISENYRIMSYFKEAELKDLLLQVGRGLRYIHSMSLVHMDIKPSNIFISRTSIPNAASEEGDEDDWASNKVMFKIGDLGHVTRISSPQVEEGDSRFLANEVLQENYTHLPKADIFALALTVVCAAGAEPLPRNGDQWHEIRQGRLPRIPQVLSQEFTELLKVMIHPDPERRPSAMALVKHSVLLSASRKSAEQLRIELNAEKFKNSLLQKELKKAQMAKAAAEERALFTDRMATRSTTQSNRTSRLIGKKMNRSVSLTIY
APP 5UTR inh: inhibitors of APP translation via 5'UTR reporter, primary screen, APP 5'UTR luciferase, SH-SY5Y cells; SH-SY5Y APP 5'UTR-luciferase reporter, luminescence; AID 1285, 2008; 190,000 compounds, 0.82% hits; inhibition, % at 2 µM;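 active = inhibition above a set limit, derived from the sample mean plus 3 SD, cut at about 45% in these data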
* = called active by the depositor; x = not tested or not shown. The list is not random: actives were taken first. Their share in the collection is about 4.8%.

SMILES	APP 5'UTR act	NF-kB expr up	STAT1 activator	Hsp70 activator	Wee1 stabilizer	APP 5UTR inh
C/C(=N\NC(=O)c1nn(C)cc1Br)c1cccc(NC(=O)c2ccncc2)c1	33.0	1.15	141.4*	-0.1	-2.6	-33.0
C=C(C)COc1ccc(-c2[nH]ncc2-c2ccc(OC)c(OC)c2)c(O)c1	-91.1	0.84	96.4	0.0	2.6	91.1*
Cc1nc2ccccc2cc1C(=O)O	-8.4	1.05	99.1	-0.4	0.6	8.4
CC(C)NS(=O)(=O)c1ccc(OCC(=O)N2CCN(c3ccccc3)CC2)cc1	12.0	0.95	95.0	-0.5	2.9	-12.0
Cc1cc(NC(=O)c2noc3c2CCc2ccccc2-3)n(-c2ccccc2)n1	-13.7	0.98	101.1	-0.3	2.6	13.7
Oc1ccccc1-c1cc(-c2ccccc2Cl)[nH]n1	231.3*	8.68*	107.7	0.1	3.8	-231.3
O=C(O[C@@H]1OC2COC(=O)c3cc(O)c(O)c(O)c3-c3c(cc(O)c(O)c3O)C(=O)O[C@@H]([C@H]1O)[C@@H]2O)c1cc(O)c(O)c(O)c1	-12.1	0.99	85.1	-0.2	9.7*	12.1
Cc1ccc(-c2nc(NC(=O)c3nn(C)cc3[N+](=O)[O-])sc2C)cc1	-95.4	0.21	67.3	1.0	-0.2	95.4*
COc1ccc(/C=C/C(=O)c2c(O)cc(C)oc2=O)c(OC)c1	53.2	4.09*	138.2*	-0.2	-0.3	-53.2
CC(C)(C)C(=O)C[n+]1ccccc1	-2.1	1.04	97.2	-0.2	-0.2	2.1
CC1(C)CC(c2nc(-c3ccc(Br)cc3)cs2)CCS1 (configuration not stated)	4.7	1.34	93.1	-0.3	3.9	-4.7
CC(C)(C)NC(=O)CCCCCCCC(=O)NC(C)(C)C	7.2	0.92	83.6	-0.3	-3.6	-7.2
CCCCNc1ccccc1C(=O)OCC(=O)Nc1ccc(S(N)(=O)=O)cc1	6.2	0.75	99.8	-0.3	-0.9	-6.2
Oc1ccc(/C=N/Nc2cccc3cccnc23)c(O)c1	49.2	11.3*	89.0	0.1	-0.2	-49.2
Cc1ccc(Nc2ncnc3ccccc23)cc1	149.3*	2.87	129.7*	0.2	-5.6	-149.3
Cc1cccc(NC(=S)N=Nc2c(O)[nH]c3ccccc23)c1	-45.3	1.09	103.8	-0.3	2.5	45.3*
CSc1ccc(/C=C/C(=O)c2ccc(NC(=O)C(C)C)cc2)cc1	7.3	1.1	99.7	0.2	-0.3	-7.3

Compound activity (PubChem BioAssay)
